The text below walks through data of publication PMC5540273 (PLoS ONE, 2017).

Common to all, as to details: concentration: 1 μM, replicates: in singlicate; n = 1
The subject of experiment [1] is T1, PFTK1.
T1 construct: gene CDK14

The test system of experiment [2] is PHKG1.
For experiment [3], the system named is PHKG2.
Experiment [4] concerns PIK3C2B.
Experiment [5] has as its system PIK3C2G.
The subject of experiment [6] is PIK3CA.
The test system of experiment [7] is PIK3CB.
For experiment [8], the system named is PIK3CD.
For experiment [9], the system named is PIK3CG.
Experiment [10] relates to T2, PIK4CB.
T2 construct: gene PI4KB

Experiment [11] concerns PIKFYVE.
Experiment [12] has as its system PIM1.
Experiment [13] relates to PIM2.
For experiment [14], the system named is PIM3.
The subject of experiment [15] is PIP5K1A.
Experiment [16] relates to PIP5K1C.
In experiment [17] the test system is PIP5K2B.
The subject of experiment [18] is T3, PIP5K2C.
T3 construct: gene PIP4K2C

The test system of experiment [19] is T4, PKAC-alpha.
T4 construct: gene PRKACA

The test system of experiment [20] is T5, PKAC-beta.
T5 construct: gene PRKACB
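Further: KINOMEscan kinase panel screen.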

Consider `O=C(NCCNc1ccnc(Nc2ccc(F)cc2)n1)c1cc2ccccc2s1` [GSK1379874], for which the “%Inh” value in experiment [1], in experiment [2], in experiment [3], in experiment [4], in experiment [5] and in experiment [6] was 0% in each case. The “%Inh” value in experiment [7], in experiment [8], in experiment [9], in experiment [10], in experiment [11] and in experiment [12] was 0% throughout. Besides, the “%Inh” value in experiment [13] turned out to be 0%; in [14], 0%; in experiment [15] it was 0%; in experiment [16] it was 0%; in experiment [17] it was 8%; in experiment [18] it was 42%. For the same molecule, the “%Inh” value in experiment [19] and in experiment [20] was 0% in each case.
Turning to `CC(C)(C)n1cnc2c(N)ncnc21` [SKF-97359], the “%Inh” value came to 0% in experiment [1]; 14% in experiment [2]; 24% in experiment [3]; 0% in experiment [4]; 0% in experiment [5]; 0% in experiment [6]. Moreover, the “%Inh” value was found to be 0% in [7]; 0% in experiment [8]; 0% in [9]; 25% in experiment [10]; 51% in experiment [11]; 0% in [12]. The “%Inh” value in experiment [13] was 0%; in experiment [14], 0%; in [15], 32%; in experiment [16], 51%; in [17], 24%; in [18] it was 34%. Further, the figures for the “%Inh” value in [19] and in experiment [20] were 0% and 20%, respectively.
Consider `Cc1cccc(-c2nc(Nc3ccc4ncsc4c3)c3ccccc3n2)n1` [GW867588], for which the “%Inh” value in experiment [1] is recorded as 0%; in [2], 0%; in [3], 0%; in experiment [4], 0%; in experiment [5] it was 10%; in [6], 0%. Further, the “%Inh” value in experiment [7] stood at 0%; in experiment [8] it was 30%; in experiment [9] it was 0%; in [10], 28%; in experiment [11], 54%; in [12] it was 9%. Besides, the “%Inh” value in experiment [13] was found to be 0%; in experiment [14] it was 16%; in experiment [15], 27%; in experiment [16] it was 4%; in experiment [17], 0%; in [18], 18%. The “%Inh” value in [19] turned out to be 11%; in [20] it was 21%.
Regarding `COc1cc2c(cc1OCCN1CCN(C)CC1)ncc1c3ccc(C#N)cc3[nH]c21`, the “%Inh” value in experiment [1] was 18%; in experiment [2] it was 98.2%; in experiment [3], 99.8%; in [4], 0%; in [5], 25%; in [6], 0%. In addition, the “%Inh” value in experiment [7] is on record as 0%; in experiment [8], 0%; in experiment [9] it was 0%; in [10], 0%; in experiment [11], 64%; in [12], 34%. In addition, the “%Inh” value worked out at 90.9% in experiment [13]; 63% in [14]; 57% in experiment [15]; 55% in experiment [16]; 94.8% in experiment [17]; 35% in experiment [18]. The “%Inh” value in experiment [19] and in [20] was 0% throughout.
As to `O=C(Nc1n[nH]c2cc(-c3cccc(F)c3)ccc12)C1CC1` [SB-735464], the “%Inh” value worked out at 3% in experiment [1]; 0% in [2]; 0% in experiment [3]; 19% in experiment [4]; 20% in experiment [5]; 0% in [6]. Moreover, the “%Inh” value in [7] is reported as 4%; in experiment [8], 14%; in experiment [9], 16%; in experiment [10], 18%; in experiment [11] it was 0%; in experiment [12], 2%. The “%Inh” value in [13] stood at 0%; in [14], 4%; in experiment [15], 37%; in [16], 18%; in experiment [17] it was 5%; in experiment [18], 11%. Besides, the results for the “%Inh” value in experiment [19] and in [20] were 3% and 6%, respectively.
